Data from PubChem BioAssay (NCATS).
Several values for one entry are separate records, joined by “and”; a condition that tells them apart may be missing. Equal values may be shown once. Unmarked numbers belong to inactive results. Inconclusive results are not listed. A call without a number means that no potency is given here. Activity calls are given as the source filed them. Unless noted, the call rests on the fitted dose curve; in most records, active means well fitted curve in the direction sought with a large enough effect; inconclusive means small, poorly fitted or top-dose-only effect, or another doubt; inactive means no such curve, though single readings can be large; an effect the other way counts as inactive or inconclusive.

Experiments:
[1] = Cell Viability - BJ (AID 421; calls by dose curve;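 further: potency means the concentration at half of the fitted maximal effect; cells exposed to compound for 40 hours at 37 °C before readout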); conditions: BJ fibroblast viability, qHTS
Method in brief: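 Normal human BJ foreskin fibroblasts, 1500/well in complete medium, treated 40 hr at 37 °C. Cellular ATP by CellTiter-Glo luminescence; normalized to DMSO and 100 uM tamoxifen, AC50 from Hill fit.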

[2] = Cell Viability - Hek293 (AID 427;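 active means compounds whose dose-response curve shows a full or clear partial loss of cell viability, called from curve shape rather than a numeric limit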;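 further: potency means the concentration at half of the fitted maximal effect; cells exposed to compound for 40 hours at 37 °C before reading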); conditions: qHTS
Method in brief: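 HEK293 cells in complete medium were exposed to compound for 40 hr at 37 °C, then cellular ATP was read by CellTiter-Glo luminescence. Data were normalized to DMSO (basal) and 100 uM tamoxifen (100% inhibition), and AC50 came from Hill fits.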

[3] = Cell Viability - HepG2 (AID 433; calls by dose curve;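 further: potency means the concentration at half of the fitted maximal effect; potency for ATP loss meaning cytotoxicity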); conditions: qHTS
Method in brief: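 HepG2 cells, 1500 per well, treated 40 hr at 37 °C in complete medium; viability from intracellular ATP by CellTiter-Glo luminescence. Normalized to DMSO and 100 uM tamoxifen; AC50 from Hill fit of qHTS concentration-response.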

[4] = Cell Viability - MRC5 (AID 434; calls by dose curve;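 further: potency means the concentration at half of the fitted maximal effect; potency reflects cytotoxicity seen as loss of intracellular ATP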); conditions: MRC5 lung fibroblast viability, qHTS
Method in brief: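 MRC5 normal human lung fibroblasts, 1500 cells/well, exposed to compound for 40 hr at 37 C. Cellular ATP was read by CellTiter-Glo luminescence; data normalized to DMSO and 100 uM tamoxifen, with AC50 from Hill fits.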

[5] = Cell Viability - SK-N-SH (AID 435; calls by dose curve;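 further: potency means the concentration at half of the fitted maximal effect; compound exposure lasted 40 h at 37 °C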); conditions: SK-N-SH neuroblastoma cell viability qHTS
Method in brief: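 SK-N-SH neuroblastoma cells (1500/well) treated 40 h at 37 °C in complete medium; viability read as cellular ATP by CellTiter-Glo luminescence. Normalized to DMSO and 100 uM tamoxifen; AC50 from Hill fits of qHTS concentration-response.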

[6] = Cell Viability - HUV-EC-C (AID 542); conditions: HUV-EC-C endothelial cell viability, qHTS; series mostly up to 92.2 µM; further: nearly all actives have a fitted effect of over 35% in size
Method in brief: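 HUV-EC-C normal human vascular endothelial cells, 1000 cells/well, pre-incubated 5 hr at 37 °C, then exposed to compounds for 40 hr at 37 °C in complete medium. Viability measured as intracellular ATP by CellTiter-Glo luminescence; AC50 from Hill fits.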

[7] = Cell Viability - Mesenchymal (AID 546); conditions: mesenchymal cells viability, qHTS; series mostly up to 91.7 µM;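 further: cells exposed to compound for 40 hours before reading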
Method in brief: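 Human kidney mesenchymal cells from normal renal glomeruli, 1000 cells/well, rested 5 hr at 37 °C, then treated 40 hr at 37 °C in complete medium. Cellular ATP read by CellTiter-Glo luminescence; AC50 from Hill-equation fits.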

[8] = Cellular Toxicity (caspase-3) HepG2 (AID 654); conditions: HepG2 caspase-3 activation, luminescence, 0% = DMSO only, 100% = tamoxifen; series mostly up to 92.2 µM;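 further: cells exposed to compound for 16 hours before reading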
Method in brief: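 HepG2 cells (1500/well) in complete medium were treated with compounds for 16 hr at 37 °C. Caspase-3/7 activity was then read as luminescence from peptide-aminoluciferin cleavage. AC50 came from Hill fits, normalized to DMSO and 100 uM tamoxifen.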

[9] = Cellular Toxicity (caspase-3) HUV-EC-C (AID 656); conditions: HUV-EC-C cells, caspase-3 activation (apoptosis), vehicle = 0, 100 µM tamoxifen = 100%; series mostly up to 92.2 µM
Method in brief: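 HUV-EC-C cells (1000/well) in complete medium, compound-treated 16 h at 37 °C; caspase-3/7 activity read by Caspase-Glo 3/7 luminescence. Normalized to DMSO (basal) and 100 uM tamoxifen (100%); AC50 from Hill-equation concentration-response fits.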

[10] = Cellular Toxicity (caspase-3) BJ (AID 658); conditions: BJ fibroblasts, luminescence, normalized: DMSO 0%, staurosporine 100%; series mostly up to 91.7 µM
Method in brief: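 BJ human foreskin fibroblasts, 1000 cells/well, treated 16 hours at 37 °C in complete medium; caspase 3/7 activity by Caspase-Glo luminescence after 1 hr at room temperature. Normalized to DMSO and 10 uM staurosporine; AC50 from Hill fits.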

[11] = Cellular Toxicity (caspase-3) MRC-5 (AID 659); conditions: MRC-5 cells, luminescence, normalized: DMSO 0%, 10 µM staurosporine 100%; series mostly up to 91.7 µM
Method in brief: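 MRC-5 human normal lung fibroblasts, 1500 cells/well, treated 16 h at 37 °C in complete medium. Caspase 3/7 measured by Caspase-Glo luminescence after 1 h at room temperature. Normalized to DMSO and 10 uM staurosporine; AC50 from Hill fit.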

[12] = Cellular Toxicity (caspase-3) SK-N-SH (AID 661); conditions: SK-N-SH caspase-3 activation, qHTS, DMSO as zero, staurosporine as full; series mostly up to 91.7 µM
Method in brief: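 SK-N-SH human neuroblastoma cells (1500/well) were treated with compounds for 16 hr at 37 °C in complete medium; caspase 3/7 activity was read by Caspase-Glo luminescence. AC50 came from Hill fits of data normalized to DMSO and 10 uM staurosporine.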

[13] = Cellular Toxicity (caspase-3) N2a (AID 665); conditions: N2a cells, luminescence, normalized: DMSO 0%, 10 µM staurosporine 100%; series mostly up to 92.2 µM;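 further: compound exposure lasted 16 h at 37 °C before readout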
Method in brief: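 Mouse N2a neuroblastoma cells (1500/well) were treated with compounds for 16 h at 37 °C, then caspase-3/7 activity was read by Caspase-Glo luminescence after 1 h at room temperature. Data were normalized to DMSO and 10 uM staurosporine; AC50 from Hill fits.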

[14] = Cellular Toxicity (caspase-3) NIH 3T3 (AID 666); conditions: NIH 3T3 caspase-3 activation, apoptosis/toxicity, 0% DMSO, 100% is 100 µM tamoxifen; series mostly up to 92.2 µM;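 further: caspase signal read after 16 h compound exposure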
Method in brief: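 Mouse NIH 3T3 fibroblasts (1000 cells/well) were treated with compound for 16 hr at 37°C in complete medium; caspase-3/7 activity was read by Caspase-Glo luminescence. Normalized to DMSO and 100 uM tamoxifen; AC50 from Hill fits.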

[15] = Cellular Toxicity (caspase-3) Renal Proximal Tubule (AID 667); conditions: renal proximal tubule cells; series mostly up to 91.7 µM;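 further: cells exposed to compound for 16 hours at 37 °C before detection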
Method in brief: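 Freshly isolated primary rat kidney proximal tubule cells, 1000/well, treated 16 hr at 37 °C, then Caspase-Glo 3/7 luminescence after 1 hr. Normalized to DMSO and 10 uM staurosporine; AC50 from Hill fit.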

[16] = qHTS assay for small molecule disruptors of the mitochondrial membrane potential - 5 hr assay (AID 651755; calls by dose curve; further: nearly all actives have a fitted effect of over 40% in size; further: potency means the concentration at half of the fitted maximal effect); conditions: JC-1-type ratio dye; series mostly up to 92.2 µM
Method in brief: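 HepG2 cells (2,000/well), attached overnight, exposed to compound 5 hr at 37C, then Mito-MPS dye 30 min. Fluorescence read for monomers (490/535 nm) and aggregates (540/590 nm).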

[17] = molecular target: Peroxisome proliferator-activated receptor alpha (Homo sapiens) (UniProt Q07869); assay: qHTS assay for small molecule agonists of the peroxisome proliferator-activated receptor alpha (PPARalpha) signaling pathway (AID 651778); conditions: PathHunter PPARalpha complementation, chemiluminescence, 6 h; active compounds read high
Method in brief: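 Enzyme-fragment complementation assay in which ligand-bound PPARalpha translocates and forms an active enzyme that generates chemiluminescence. Cells were plated overnight, exposed to compound for 6 hr at 37 C, and then given detection reagent for 60 min at room temperature.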

[18] = qHTS assay for small molecule antagonists of the retinoid-related orphan receptor gamma (ROR-gamma) signaling pathway - cell viability counter screen (AID 720652; active means well fitted curve in the direction sought with a large enough effect in the repeat runs; an effect the other way counts as inactive or inconclusive;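 further: CHO reporter cells with doxycycline-induced ROR-gamma expression; compound exposure lasted 16 hr before ATP read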); conditions: RORgamma reporter cell line viability counter screen; series mostly up to 92.2 µM
Method in brief: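 Counter screen in CHO cells carrying TET-inducible ROR-gamma and an ROR response element-luciferase reporter; cells plated 5 hr, compound pinned, doxycycline added, then 16 hr at 37 C. Viability read as intracellular ATP by CellTiter-Glo luminescence.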

[19] = qHTS assay for cell viability of HEK293 cells (AID 743288); conditions: ATP luminescence (CellTiter-Glo), 18 h; max response: active compounds read low; further: nearly all actives have a fitted effect of over 50% in size
Method in brief: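 Parental HEK293 cells, 2,000 per well, preincubated at least 5 h at 37 C, then exposed to compounds in DMSO for 18 h at 37 C. Viability by CellTiter-Glo ATP luminescence after 30 min at room temperature.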

[20] = qHTS assay for cell viability of the p53RE-bla HCT-116 cell line (AID 743292); conditions: p53RE-bla HCT-116 viability, ATP luminescence, 16 h; series mostly up to 95 µM; further: nearly all actives have a fitted effect of over 55% in size
Method in brief: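 CellSensor p53RE-bla HCT-116 cells (4,000/well) pre-incubated 5 h at 37 C, then exposed to compounds in DMSO for 16 h at 37 C. Viability read as ATP content by CellTiter-Glo luminescence after 30 min at room temperature.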

Sequence of Peroxisome proliferator-activated receptor alpha (Homo sapiens) (Q07869 whole entry, looked up, the tested form may be a part): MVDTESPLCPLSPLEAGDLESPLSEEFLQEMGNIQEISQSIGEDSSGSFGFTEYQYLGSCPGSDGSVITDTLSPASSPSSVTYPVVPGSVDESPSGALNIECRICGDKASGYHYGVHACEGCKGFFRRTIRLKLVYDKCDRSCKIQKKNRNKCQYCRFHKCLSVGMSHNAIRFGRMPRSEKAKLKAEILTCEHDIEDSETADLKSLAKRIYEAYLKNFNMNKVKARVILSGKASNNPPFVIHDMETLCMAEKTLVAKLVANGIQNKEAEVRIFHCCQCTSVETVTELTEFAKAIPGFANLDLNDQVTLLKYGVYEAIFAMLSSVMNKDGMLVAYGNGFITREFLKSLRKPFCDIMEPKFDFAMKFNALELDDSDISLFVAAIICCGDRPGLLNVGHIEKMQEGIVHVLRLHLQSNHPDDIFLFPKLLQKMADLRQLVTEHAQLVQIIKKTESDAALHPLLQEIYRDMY

SMILES	Potency [1] [µM]	Potency [2] [µM]	Potency [3] [µM]	Potency [4] [µM]	Potency [5] [µM]	outcome [6]	outcome [7]	outcome [8]	outcome [9]	outcome [10]	outcome [11]	outcome [12]	outcome [13]	outcome [14]	outcome [15]	Potency [16]	max response [17]	outcome [18]	max response [19]	outcome [20]
CC(C)COC(=O)c1ccccc1C(=O)OCC(C)C	> 92	> 92	> 92	> 92	> 92	inactive	inactive	inactive	inactive	inactive	inactive	inactive	inactive	inactive	inactive	inactive	-0.716%	inactive	0.653%	inactive
Oc1ccccc1Cl	> 92	> 92	> 92	> 92	> 92	inactive	inactive	inactive	inactive	inactive	inactive	inactive	inactive	inactive	inactive	inactive	-3.34%	inactive	-13.2%	inactive
c1ccc2c(c1)-c1cccc3cccc-2c13	> 92	> 92	> 92	> 92	> 92	inactive	inactive	inactive	inactive	inactive	inactive	inactive	inactive	inactive	inactive	inactive	-3.35% and -1.28%	inactive	-24.1% and 3.9%	inactive
c1ccc(Nc2ccc3ccccc3c2)cc1	> 92	> 92	> 92	> 92	> 92	inactive	inactive	inactive	inactive	inactive	inactive	inactive	inactive	inactive	inactive	42.2 µM (active)	18.5% and 8.75%	inactive	-12% and -13.2%	inactive
CC(=O)/C=C/c1ccccc1	> 92	> 92	> 92	> 92	> 92	inactive	inactive	inactive	inactive	inactive	inactive	inactive	inactive	inactive	inactive	inactive	-5.69%	inactive	-4.92%	inactive
COC1=CC(=O)OC(CCc2ccc3c(c2)OCO3)C1 (stereo not given)	> 92	> 92	> 92	> 92	> 92	inactive	inactive	inactive	inactive	inactive	inactive	inactive	inactive	inactive	inactive	inactive	-0.116%	inactive	-5.17%	inactive
CCOC(=O)c1ccccc1N	> 92	> 92	> 92	> 92	> 92	inactive	inactive	inactive	inactive	inactive	inactive	inactive	inactive	inactive	inactive	inactive	-7.33%	inactive	-8.89%	inactive
